The sample as a whole holds a higher share of hits than the screen did.
Artemis endo inh: Artemis (human) endonuclease inhibition. recombinant Artemis, quenched FAM hairpin cleavage fluorescence. inhibition, % at 10 µM. actives 0.78% (n = 30,000);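 active means at 10 µM dose, at least 30% inhibition, measured as corrected fluorescence normalized to stimulator and neutral control wells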
Large screens that a line does not name were inactive.

CCOC(=O)c1c(NC(=O)CSc2nncs2)sc(C)c1C	none
CCOC(=O)C(C)n1ncn2cccc2c1=O (configuration not stated)	Artemis endo inh 33
CCCCOc1cccc(C(=O)Nc2ccc(N3CCN(CC)CC3)cc2)c1	none
COc1ccccc1CNC(=O)C1CCCN(S(=O)(=O)c2c(C)[nH]c(=O)[nH]c2=O)C1 (configuration not stated)	none
COc1ccc(Nc2nc(Nc3ccc(OC)cc3)nc(SC3=NCCS3)n2)cc1	Artemis endo inh 79
CCC(c1nnnn1Cc1ccc2c(c1)OCO2)N1CCN(c2ccccc2)CC1 (configuration not stated)	none
Cc1ccc(-c2cc(C(=O)NCCCn3ccnc3)c3cc(Br)ccc3n2)o1	Artemis endo inh 31
OC1CCN(c2c3c(nc4cc(-c5ccc(Cl)cc5)nn24)CCC3)CC1	none
CCOC(=O)C1CCCN(Cc2nc(N)nc(Nc3ccc(Cl)cc3)n2)C1 (configuration not stated)	Artemis endo inh 34
CC(C)(C)c1ccc(CN(Cc2ccccc2)C(c2ccccn2)c2nnnn2C(C)(C)C)cc1 (configuration not stated)	none
Cc1ccc(C)n1-c1sccc1C(=O)O	Artemis endo inh 33
O=C(O)c1ccccc1OCCOc1ccccc1	none
Cc1nc(C)c(C(=O)C2=C(O)C(=O)N(CCCn3ccnc3)C2c2ccccc2)s1 (configuration not stated)	none
COc1ccc(C2CC2/C(=N/OC(=O)c2cccs2)c2ccccc2)cc1 (configuration not stated)	none
Cc1ccc(-c2cc(C(=O)NCc3ccco3)c3ccccc3n2)o1	none
CC(Sc1nnc(-c2cccs2)n1Cc1ccccc1)C(=O)NCc1ccc2c(c1)OCO2 (configuration not stated)	none
CCn1c(SCC(=O)Nc2oc(-c3ccccc3)c(-c3ccccc3)c2C#N)nnc1-c1ccncc1	Artemis endo inh 31
O=C1c2ccccc2C(=O)c2c1cccc2N1CCOCC1	none
CCOc1cccc(C(=O)NC(=S)Nc2ccc(N3CCCC3)cc2)c1	Artemis endo inh 43
O=C1CC(c2ccccc2)n2nc(NC(=O)C3CCCO3)nc2N1 (configuration not stated)	none
COc1ccc(Cl)cc1-c1n[nH]c(=S)n1C	none
CCOc1ncccc1C(=O)OCC(=O)c1ccc(Cl)s1	none
CC(C)OC(=O)CCCN1C(=O)c2ccc(N)cc2C1=O	none
Cn1c(=NCC(O)COc2ccccc2)sc2ccccc21 (configuration not stated)	none
Cc1cc(OCC(=O)Nc2ccc(N3CCCC3)cc2)cc(C)c1Cl	Artemis endo inh 66
CCNc1c([N+](=O)[O-])ncn1C	none
Cc1cc(C)cc(Oc2ccccc2C=O)c1	none
O=C(Nc1nc2n(n1)C(c1ccccc1)C=C(c1ccccc1)N2)c1ccco1 (configuration not stated)	none
O=C(O)CCC(=O)Nc1nc(-c2ccccc2)cs1	none
CCOc1cc(C(=O)N(C)Cc2cc3ccccc3[nH]c2=O)cc(OCC)c1OCC	none
N#Cc1nc(-c2ccc(OCc3ccc(Cl)cc3)cc2)oc1NCCCn1ccnc1	Artemis endo inh 49
CCC(C)n1c(NC(=O)c2ccccc2)c(C#N)c2nc3ccccc3nc21 (configuration not stated)	Artemis endo inh 39
Cc1nnc(SCc2ccc(F)cc2)n1NC/C=C/c1ccccc1	none
COc1ccc(C(=O)NCCCn2ccnc2)cc1	none
CCOc1cc(C)c(Cl)cc1S(=O)(=O)NCC1CCCO1 (configuration not stated)	none
Cc1nc2c(c(=O)n1CCC1=CCCCC1)c1nc3ccccc3nc1n2/N=C/c1ccco1	Artemis endo inh 41
CC(=O)N1CCN(c2ccc(NC(=O)c3ccccc3Br)cc2Cl)CC1	none
Cc1cc(C)n(-c2nc(NCC(C)O)c3c4c(sc3n2)CCCC4)n1 (configuration not stated)	Artemis endo inh 39
Cc1ccc(Oc2ncccc2/C=N/O)cc1	none
N#Cc1c(NCCN)nc(-c2ccccc2)c2c1CCCC2	none
CCOc1cc2c(C#N)c(N3CCOCC3)nc(N)c2c(N)n1	none
COc1ccc(NC(=O)CSc2nc3c(cc2C#N)CN(C)CC3)cc1	Artemis endo inh 37
CC(C(=O)N1CCCCC1)n1sc2ccccc2c1=O (configuration not stated)	none
CCCCn1c2nc3ccccc3nc2c2c(=O)n(CCC)cnc21	none
COc1ccc(O)c(/C=N/Nc2nc(Nc3ccccc3)nc(-n3nc(C)cc3C)n2)c1	Artemis endo inh 102
O=C(Cc1cccs1)Nc1ccc(-c2nnc(-c3ccccc3)o2)cc1	none
Cc1ccc(C(=O)Nc2nc3nc(-c4ccccc4)cc(=O)n3[nH]2)cc1	none
CCCCOc1ccc(NC(=O)CN2CCN(C(=O)OCC)CC2)cc1	none
COc1ccc(C)cc1-n1c(N)c(C#N)c(C#N)c1-c1ccc(OC)c(OC)c1OC	none
O=S(=O)(Nc1nc2ccccc2nc1NCc1ccco1)c1ccc(Cl)cc1	none
COc1ccc(C(=O)CSc2nc3ccccc3n2CC(=O)NC(C)(C)C)cc1	none
COc1cccc(NC(=O)CC2COc3ccccc3O2)c1 (configuration not stated)	none
Nc1c(-c2ccc(Cl)cc2)cnn1-c1cccc(C(F)(F)F)c1	none
c1ccc(-c2nc(N3CCOCC3)c3ccccc3n2)nc1	none
Cn1ncc(N=Cc2ccccc2O)c1C(=O)Nc1ccccc1	none
CCOC(=O)c1c(NC(=O)CSc2nnnn2-c2ccccc2)sc2c1CCC(C)C2 (configuration not stated)	none
N=c1c2c3c(sc2ncn1CCCO)CCCC3	none
CC(=O)N(/N=C1\Sc2ccccc2C1=O)c1cccc(C)c1	Artemis endo inh 36
COC(=O)c1ccc(C2/C(=C(/O)c3ccc(OC)cc3)C(=O)C(=O)N2c2cc(C)on2)cc1 (configuration not stated)	none
CCC(c1ccccc1)c1nc(-c2ccccn2)no1 (configuration not stated)	none
COc1ccc(N=CC2=C(O)c3ccccc3C2=O)cc1	none
CCCCCCOc1ccc(/C(N)=N/O)cc1	none
CNc1oc(-c2ccc(OCc3ccccc3)cc2)nc1C#N	none
O=c1[nH]c(-c2ccccn2)nc2ccccc12	none
O=C(COc1ccc2ccccc2c1)NNC(=O)[C@@H]1CCCC[C@@H]1C(=O)O	none
COc1cccc(/C=N/NC(=O)CSc2nnc(C)n2-c2ccccc2)c1OC	none
COc1ccc(CCNC(=O)CCSc2nc(-c3ccco3)cc(C(F)(F)F)n2)cc1	none
Cc1cc(/C=N/n2cnnc2)c(C)n1-c1ccccc1	none
CN1CCN(S(=O)(=O)c2ccc(NC(=S)NC(=O)c3ccccc3)cc2)CC1	none
COCCn1c(-c2ccsc2)nc2c1c(=O)[nH]c(=O)n2CC(C)C	none
Cc1cc(C)n(-c2nc(NCCO)c3c4c(sc3n2)CCCC4)n1	none
Cc1[nH]c2ccccc2c1C(c1ccccn1)c1c(C)[nH]c2ccccc12	none
Cn1c(=O)c2c(nc(N3CCNCC3)n2Cc2cccc3ccccc23)n(C)c1=O	none
COc1cccc(CN(C(=O)c2ccco2)C(C(=O)NC2CCCC2)c2cccnc2)c1 (configuration not stated)	none
Cc1cccc(NC(=O)c2sc3nc4c(c(-c5cccs5)c3c2N)CN(C)CC4)c1	Artemis endo inh 40
COc1cccc(/C=N/Nc2nc(Nc3ccccc3)nc(-n3nc(C)cc3C)n2)c1O	Artemis endo inh 96
C=CCOC(=O)C(C#N)c1nc2ccccc2nc1N1CCN(Cc2ccccc2)CC1 (configuration not stated)	none
CCCc1nc2ccccc2c(=O)n1/N=C/c1ccc(O)cc1O	none
CC(=O)c1ccc(N2CCN(C(=O)c3ccc(Br)cc3)CC2)c(F)c1	none
Cc1cc(N2C(=O)C(O)=C(C(=O)c3ccc(C)o3)C2c2cccs2)no1 (configuration not stated)	none
COc1ccc(S(=O)(=O)Nc2ccc3c(c2)OCCO3)cc1Cl	none
COc1ccc(CC(=O)NC2=NCCS2)cc1	none
